NTR1 ag – agonists of human NTR1, primary screen, imaging, U2OS cells, beta-arrestin-GFP, high content; NTR1-U2OS beta-arrestin-GFP spot imaging, agonist mode; activation, % at 20 µM; hit rate 0.17% among 330,000; Neurotensin receptor type 1 (Homo sapiens), P30989;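 active = activation at or above 40% of the spot to cytoplasm intensity ratio, with at least 20 cells analyzed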;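 also: 0% = DMSO without peptide and 100% = 100 nM NTR1 peptide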
Target sequence (P30989 whole entry, looked up): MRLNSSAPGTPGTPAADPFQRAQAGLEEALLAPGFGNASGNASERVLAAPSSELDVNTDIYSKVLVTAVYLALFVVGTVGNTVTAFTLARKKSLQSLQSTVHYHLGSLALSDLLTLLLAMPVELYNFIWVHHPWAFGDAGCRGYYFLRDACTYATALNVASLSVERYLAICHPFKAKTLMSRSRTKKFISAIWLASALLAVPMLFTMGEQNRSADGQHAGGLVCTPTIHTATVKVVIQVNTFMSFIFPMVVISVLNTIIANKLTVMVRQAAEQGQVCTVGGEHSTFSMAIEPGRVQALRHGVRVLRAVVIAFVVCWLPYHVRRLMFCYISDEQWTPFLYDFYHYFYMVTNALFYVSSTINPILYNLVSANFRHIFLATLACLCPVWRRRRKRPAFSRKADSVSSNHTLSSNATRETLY
CRFR2-BP ag – agonists of CRF-BP/CRF-R2 complex, primary screen, cell-based, HEK293, calcium dye fluorescence, uHTS; calcium dye fluorescence (FLIPR); percent of saturating CRF peptide response; activation, % at 13.2 µM; AID 588473, 2011; CRF-binding protein / CRF receptor 2 complex (human); hit rate 0.46% among 350,000;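 active = activation of at least 50%, plus an integration ratio under a set limit after plate pattern correction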;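 also: plate controls were neutral control wells without compound for no effect and CRF at EC100 for full effect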
CRFR2-BP antag – antagonists of CRF-BP/CRF-R2 complex, primary screen, cell-based, HEK293, calcium dye fluorescence, uHTS; CRF-induced calcium fluorescence; inhibition, % at 11.8 µM; hit rate 0.59% among 350,000; AID 588475, 2011;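 active = inhibition of the ligand-induced calcium signal above about 50% at the single tested concentration, limit read from the data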
V-ATPase pHluor – regulators of yeast V-ATPase proton pumping, primary screen, pHLuorin cytosolic pH fluorescence. response, % at 10 µM. S. cerevisiae. hit rate 0.37% among 350,000; in the data active = response mostly above about 7.3%, no sharp cut-off; inactive = mostly below about 5.4%; also: actives read high
VATPase regulator – yeast V-ATPase proton pumping modulators, confirmation, S. cerevisiae, pH-sensitive GFP, second cherry-pick | shares compounds with V-ATPase pHluor | S. cerevisiae pHLuorin cytosolic pH, V-ATPase proton transport | response, % at 10 µM | hit rate 2% among 980; in the data active = response above about 24%;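 also: plate controls were vehicle wells for no effect and positive control wells for full effect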
An asterisk follows results filed as active; · = no result given. Compounds with a hit are over-represented: about 1.5% of the library has one in this group of screens.

SMILES	NTR1 ag	CRFR2-BP ag	CRFR2-BP antag	V-ATPase pHluor	VATPase regulator
O=c1c2c(-c3ccccc3)csc2ncn1/N=C/c1cccc([N+](=O)[O-])c1O	-1.1	37.3	15.1	81.8*	3.8
CCOC(=O)c1c(-c2ccccc2)oc2ccc(OC(C)=O)cc12	6.8	0.2	-1.5	8.8	·
CCCNc1nc2nc3ccccn3c(=O)c2cc1C(=O)NCCN1CCOCC1	-1.9	1.0	-1.9	-6.9	·
CC(Oc1cccc2cccnc12)C(=O)N/N=C/c1ccc2c(c1)OCO2 (stereo unspecified)	-0.3	-1.2	11.6	7.0*	1.6
COCCNC(=O)c1ccccc1NC(=O)c1ccc(OC)c(OC)c1	-0.9	-0.1	3.1	10.6*	2.2
O=C(NCCc1cccs1)c1ccc(Cl)c(Cl)c1	2.8	-4.2	3.0	8.8*	1.0
COc1ccccc1NC(=O)C(C)OC(=O)CCCOc1ccccc1 (stereo unspecified)	-0.6	-0.5	-3.9	10.9*	-2.2
Cc1c(C(=O)N(C)C(C)c2ccccn2)oc2c(F)cccc12 (stereo unspecified)	0.2	-2.3	-3.1	-2.6	·
COc1cc(/C=C/C(=O)c2ccc(NS(=O)(=O)c3ccc(C)cc3)cc2)ccc1OC(F)F	9.4	-1.0	-33.1	-0.9	·
CCOC(=O)N=Nc1c2ccccc2c2nc3no[nH]c3nc12	8.9	-0.4	-7.3	21.8*	117.8*
COc1cc(OC)cc(-c2c(-c3cccs3)c3cc(-c4ccc(CN5CCOCC5)cc4)ccc3n2C)c1	4.2	1.8	0.6	7.8*	-69.5
CC(c1ccccc1)C1C(C#N)=C(N)OC2=C1C(=O)CC(C)(C)C2 (stereo unspecified)	-0.1	-2.2	10.8	11.2*	-1.1
Cc1ccc(-n2c3c(cc(C(=O)NCCCN4CCOCC4)c2=O)C(=O)CC(C)(C)C3)cc1	0.7	0.0	1.6	11.3*	-0.1
CCOC(=O)c1ccc(NC(=S)NC(=O)COc2ccccc2)cc1	6.6	0.6	-90.8	65.2*	-4.4
COc1ccc(C(=O)NC(=S)NCC2CCCO2)cc1 (stereo unspecified)	2.2	-0.8	18.0	3.9	·
O=C(CCCN1Cc2ccccc2C1)c1ccc(F)cc1	0.0	1.1	-16.3	3.4	-7.8
CCN(CC)CCOc1ccc2c(c1)C(=NO)c1cc(OCCN(CC)CC)ccc1-2	1.0	-0.2	-5.4	-2.9	·
O=C(CSc1nc(-c2cccs2)cc(C(F)(F)F)n1)NCCCN1CCOCC1	0.4	-0.8	3.9	3.2	·
N#Cc1c(C(F)(F)F)cc(-c2ccc(Cl)c(Cl)c2)nc1SCCN1CCOCC1	13.6	15.8	-133.9	-6.2	·
COc1ccc(CN(C(=O)COc2ccc(C)c(C)c2)C2CCS(=O)(=O)C2)cc1OC (stereo unspecified)	4.6	-5.1	23.6	-1.6	·
O=C(CCl)N1CCN(C(=O)C2COc3ccccc3O2)CC1 (stereo unspecified)	0.3	3.1	-2.6	14.1*	1.5
O=C1CC(c2ccc(F)cc2)Cc2nc(N3CCN(c4ccccc4)CC3)ncc21 (stereo unspecified)	4.8	-0.5	-13.4	-2.5	·
CCOC(CNc1ncnc2c1cnn2C)OCC	0.4	-2.4	0.5	-2.3	·
C/C(=N\N=C1\NC(=O)C(CC(=O)Nc2ccccc2F)S1)C1CCCCC1 (stereo unspecified)	0.1	-3.8	-68.1	0.9	·
CCOC(=O)c1c(-c2ccc(C)o2)csc1NC(=O)CSc1nnc(C)s1	1.2	-0.3	15.3	9.2*	-1.4
SMILES	NTR1 ag	CRFR2-BP ag	CRFR2-BP antag	V-ATPase pHluor	VATPase regulator
Cc1ccc2c(c1)c1c(n2CC(O)CNC(CO)(CO)CO)CCCC1 (stereo unspecified)	-0.9	-0.2	0.8	-3.9	·
O=[N+]([O-])c1ccc2c(c1)C(O)n1nc(-c3ccc(Cl)cc3Cl)nc1S2 (stereo unspecified)	-0.5	0.8	-6.3	7.3*	-0.7
O=C(O)CCc1ccc(-c2ccc(Br)cc2)n1-c1ccc(O)cc1	1.7	-2.4	10.4	11.6*	-4.1
CC(Sc1nnc(Cc2ccccc2)n1C)C(=O)NC1CC1 (stereo unspecified)	1.4	0.8	-16.0	-1.6	·
O=C(O)CCCC(=O)Nc1nncs1	0.0	-1.7	0.6	4.2	·
O=C(COC(=O)c1nc(Cl)ccc1Cl)NNC(=O)c1cccs1	1.1	0.9	-7.0	1.9	·
CN1CCN(CCCC(=O)c2ccc(F)cc2)CC1	-1.1	0.9	-9.4	3.9	0.3
CCn1c(C)nc2cc(C(=O)N3N=C(CCOC)CC3(O)C(F)(F)F)ccc21 (stereo unspecified)	-1.5	-1.9	0.8	0.4	·
O=C(O)CCCCCNC(=O)OCC1c2ccccc2-c2ccccc21	2.3	0.6	21.0	-3.3	·
Cc1ccc(C(=O)OCCc2sc[n+](Cc3ccccc3)c2C)cc1	1.3	0.6	0.2	46.6*	2.0
Cc1ccc(S(=O)(=O)N2CCN(C(=O)COC(=O)CCOc3ccccc3C)CC2)cc1	2.1	2.0	7.7	11.8*	2.5
COc1ccc(Cl)cc1N1C(=NC(=O)C2CCCCC2)SC2CS(=O)(=O)CC21 (stereo unspecified)	2.8	1.4	2.7	-0.1	·
COc1ccccc1CNC(=O)C1CCN(c2ncnc3c2nc2n3CCCCC2)CC1	0.8	-2.4	-0.8	11.7*	0.0
O=C1CC(N2CCC(c3nc4ccccc4[nH]3)CC2)C(=O)N1c1cccc(F)c1 (stereo unspecified)	0.3	-0.9	-0.8	5.8*	3.4
Cc1ccccc1NC(=O)CCc1nnc2ccc(N3CCC4(CC3)OCCO4)nn12	-0.4	-1.4	-4.5	-0.5	·
O=C(Nc1scc(-c2ccccc2)c1C(=O)O)c1ccccc1F	1.5	-2.0	23.8	-3.2	·
CCOC(=O)c1c(S(=O)(=O)NCC(=O)Nc2ccc(OC)cc2)c(C)n(C)c1C	0.3	0.4	-17.5	-4.7	·
Cc1ccccc1S(=O)(=O)Cc1ccc(C(=O)NCCCN2CCN(C)CC2)o1	1.1	1.3	0.2	7.6*	1.4
O=C(NCC1CCCCC1)c1ccccc1[N+](=O)[O-]	1.6	-1.7	19.9	12.6*	1.1
COc1cccc(N=C2SC(CC(=O)Nc3ccccc3)C(=O)N2Cc2ccccn2)c1 (stereo unspecified)	3.5	-2.0	-12.8	-5.3	·
Cc1cccc(-n2nc([N+](=O)[O-])c(=NC3CCN(Cc4ccccc4)CC3)n2O)c1	0.8	-2.3	-5.4	12.7*	-1.7
O=C(c1ccccc1)N1CN2CN(C(=O)c3ccccc3)CC([N+](=O)[O-])(C2)C1	0.6	-0.1	5.5	46.1*	-2.9
CN(CC1COc2ccccc2O1)C(=O)CCNS(=O)(=O)c1ccc(F)c(Cl)c1 (stereo unspecified)	·	-1.4	1.2	0.3	·

Screens: PubChem, several laboratories
